From PMC9838217, “Structure of SALL4 zinc finger domain reveals link between AT-rich DNA binding and Okihiro syndrome”
Substitutions are numbered along the chain they refer to.

Tests used:
Assay in all cases: HT-SELEX; high values mean tight binding
Conditions in all cases: protein: recombinant; vector His6-GST; dsDNA, one strand shown
SALL4 ZFC4 WT (HT-SELEX) = target: T1, SALL4 ZFC4 WT (HT-SELEX) (Mus musculus, UniProt Q8BX22 870-940)
T1 sequence: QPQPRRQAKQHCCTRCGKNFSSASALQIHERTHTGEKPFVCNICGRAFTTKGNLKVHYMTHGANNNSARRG
Method in brief: (§1)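 In triplicate selections of up to 6 cycles, purified recombinant mouse SALL4 zinc finger cluster 4 (residues 870–940, 1 µg) was incubated 10 min at room temperature with library DNA (1.5 µg, then 200 ng) in 100 µl of 10 mM Tris–HCl pH 7.5, 50 mM NaCl, poly(dI-dC) and DTT, and complexes were captured on Ni2+ beads, washed and PCR-amplified. Sequencing was done on MiSeq with scanning for 6-mers. The binding signal is each canonical k-mer's read fraction, reported as fold change against the initial random library.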

[1] = target: T2, SALL4 ZFC4 R900W (HT-SELEX) (Mus musculus, UniProt Q8BX22 870-940, R900W)
T2 sequence: T1 sequence with R31W
Method in brief: as §1

[2] = target: T3, SALL4 ZFC4 G921D (HT-SELEX) (Mus musculus, UniProt Q8BX22 870-940, G921D)
T3 sequence: T1 sequence with G52D
Method in brief: as §1

| Sequence | binding signal (SALL4 ZFC4 WT (HT-SELEX)) [fold-change vs cycle 0] | binding signal [1] [fold-change vs cycle 0] | binding signal [2] [fold-change vs cycle 0] |
| --- | --- | --- | --- |
| TACATA | 2.44 ± 0.175 | 2.02 ± 0.121 | 1.78 ± 0.178 |
| GCCTAA | 0.547 ± 0.0354 | 0.643 ± 0.0255 | 0.746 ± 0.0372 |
| AGGCAT | 0.627 ± 0.0329 | 0.715 ± 0.0142 | 0.816 ± 0.0443 |
| CTATTC | 1.3 ± 0.0236 | 1.46 ± 0.0185 | 1.39 ± 0.0918 |
| ACTACC | 0.799 ± 0.0371 | 0.948 ± 0.0381 | 0.968 ± 0.0334 |
| GACGTA | 0.666 ± 0.0264 | 0.752 ± 0.0315 | 0.823 ± 0.0398 |
| AATAGC | 1 ± 0.0454 | 1.07 ± 0.0474 | 1.11 ± 0.00486 |
| AACCCG | 0.371 ± 0.0321 | 0.432 ± 0.0178 | 0.538 ± 0.0569 |
| CTTAGC | 0.73 ± 0.019 | 0.843 ± 0.0192 | 0.8905 ± 0.00272 |
| ATAAGA | 2.45 ± 0.123 | 2.3 ± 0.143 | 1.92 ± 0.245 |
| AAAAGA | 1.8 ± 0.0481 | 1.94 ± 0.106 | 1.7 ± 0.125 |
| GGTTCA | 0.788 ± 0.0387 | 0.916 ± 0.0428 | 0.966 ± 0.0244 |
| AGAAAG | 1.31 ± 0.0378 | 1.52 ± 0.0945 | 1.36 ± 0.112 |
| AGAATG | 1.34 ± 0.0249 | 1.52 ± 0.0481 | 1.35 ± 0.0697 |
| GACACA | 0.629 ± 0.04 | 0.754 ± 0.0153 | 0.837 ± 0.0392 |
| AAGGTG | 0.806 ± 0.0296 | 0.944 ± 0.0313 | 0.95 ± 0.0211 |
| GAGAAC | 0.84 ± 0.00885 | 1 ± 0.0376 | 1.04 ± 0.00942 |
| AGTGGA | 0.862 ± 0.03 | 0.954 ± 0.0352 | 0.964 ± 0.0435 |
| CAATAC | 1.22 ± 0.0144 | 1.3 ± 0.0388 | 1.29 ± 0.0522 |
| AGTAAC | 1.458 ± 0.009 | 1.62 ± 0.0372 | 1.49 ± 0.109 |

| Sequence | binding signal (SALL4 ZFC4 WT (HT-SELEX)) [fold-change vs cycle 0] | binding signal [1] [fold-change vs cycle 0] | binding signal [2] [fold-change vs cycle 0] |
| --- | --- | --- | --- |
| CGGGAA | 0.362 ± 0.00736 | 0.417 ± 0.0262 | 0.499 ± 0.0534 |
| AAGTCA | 1.3 ± 0.0493 | 1.46 ± 0.0531 | 1.35 ± 0.0928 |
| ATAAAC | 2.24 ± 0.173 | 2.02 ± 0.13 | 1.76 ± 0.163 |
| CTTCTA | 1.36 ± 0.0301 | 1.53 ± 0.0956 | 1.4 ± 0.104 |
| CGTCAG | 0.341 ± 0.0358 | 0.427 ± 0.0193 | 0.535 ± 0.0656 |
| CTCGAA | 0.675 ± 0.0333 | 0.763 ± 0.0367 | 0.838 ± 0.0207 |
| AGAACG | 0.692 ± 0.0289 | 0.817 ± 0.046 | 0.844 ± 0.0513 |
| ATGAAC | 1.5 ± 0.0592 | 1.55 ± 0.0999 | 1.47 ± 0.0678 |
| CCCCTC | 0.31 ± 0.0217 | 0.35 ± 0.0216 | 0.456 ± 0.0591 |
| CATCCA | 0.851 ± 0.0432 | 0.934 ± 0.0343 | 0.974 ± 0.0408 |
| ATATCG | 1.31 ± 0.0501 | 1.15 ± 0.0369 | 1.194 ± 0.00992 |
| TAGTAA | 2.21 ± 0.0521 | 2.24 ± 0.0692 | 1.89 ± 0.181 |
| GTCGAA | 0.506 ± 0.0326 | 0.599 ± 0.0193 | 0.7 ± 0.0299 |
| ACTCAG | 0.865 ± 0.0453 | 0.97 ± 0.0144 | 0.994 ± 0.0115 |
| GGGTGA | 0.483 ± 0.00743 | 0.541 ± 0.0302 | 0.632 ± 0.0295 |
| AAGAAT | 2.15 ± 0.0737 | 2.2 ± 0.103 | 1.91 ± 0.167 |
| AGGGCA | 0.305 ± 0.031 | 0.354 ± 0.00942 | 0.51 ± 0.0852 |
| GTAGAA | 1.21 ± 0.0427 | 1.36 ± 0.0162 | 1.27 ± 0.0697 |
| CATTGA | 1.25 ± 0.0236 | 1.39 ± 0.0271 | 1.35 ± 0.0347 |
| ATATTG | 2.19 ± 0.214 | 1.8 ± 0.105 | 1.69 ± 0.149 |

| Sequence | binding signal (SALL4 ZFC4 WT (HT-SELEX)) [fold-change vs cycle 0] | binding signal [1] [fold-change vs cycle 0] | binding signal [2] [fold-change vs cycle 0] |
| --- | --- | --- | --- |
| CCACGA | 0.33 ± 0.0384 | 0.407 ± 0.011 | 0.515 ± 0.0508 |
| CCTTGC | 0.381 ± 0.0117 | 0.45 ± 0.00496 | 0.554 ± 0.0487 |
| ACAATA | 2.09 ± 0.146 | 1.92 ± 0.0865 | 1.71 ± 0.156 |
| TCAGAA | 1.27 ± 0.0471 | 1.37 ± 0.0562 | 1.28 ± 0.0614 |
| AGTAAA | 1.96 ± 0.143 | 2.08 ± 0.144 | 1.78 ± 0.193 |
| AAGCCT | 0.633 ± 0.0294 | 0.72 ± 0.0269 | 0.848 ± 0.0353 |
| AAGTCC | 0.762 ± 0.0144 | 0.863 ± 0.0347 | 0.936 ± 0.0256 |
| CCGATA | 0.671 ± 0.053 | 0.717 ± 0.0449 | 0.816 ± 0.0546 |
| CAATTG | 1.09 ± 0.0289 | 1.247 ± 0.0104 | 1.28 ± 0.0217 |
| CCACAA | 0.612 ± 0.0144 | 0.71 ± 0.0271 | 0.759 ± 0.0161 |
| GCGTTA | 0.54 ± 0.0741 | 0.582 ± 0.053 | 0.668 ± 0.0435 |
| CCACCA | 0.417 ± 0.0318 | 0.471 ± 0.033 | 0.582 ± 0.0561 |
| CGAGTC | 0.379 ± 0.0123 | 0.4362 ± 0.00406 | 0.578 ± 0.0547 |
| GTTACA | 1.35 ± 0.0329 | 1.46 ± 0.0565 | 1.37 ± 0.0864 |
| GCCAAA | 0.353 ± 0.00667 | 0.404 ± 0.0166 | 0.545 ± 0.0739 |
| ACCTAC | 0.796 ± 0.0505 | 0.908 ± 0.0415 | 0.957 ± 0.0179 |
| ATGTCC | 0.723 ± 0.0385 | 0.831 ± 0.0392 | 0.904 ± 0.0203 |
| TGGTAA | 1.41 ± 0.0525 | 1.47 ± 0.055 | 1.4 ± 0.0814 |
| CGTTAA | 1.13 ± 0.0737 | 1.25 ± 0.0783 | 1.17 ± 0.0825 |
| AGGTCC | 0.419 ± 0.0296 | 0.53 ± 0.0164 | 0.632 ± 0.0514 |
